Screening results (PubChem)
A3A deaminase – inhibitors of human APOBEC3A DNA deaminase | P31941 | recombinant A3A, FAM/TAMRA ssDNA deamination fluorescence | inhibition, % at 20 µM | 0.41% of 330,000 active;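 active = at least 40% inhibition at 20 µM here, with at most 30% in a related deaminase screen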
GC-A act – GC-A (human) enzyme activation | HEK293 GC-A cells, cGMP TR-FRET, EC30 ANP; 0% at EC30 ANP, 100% saturating ANP | activation, % at 10 µM | 0.14% of 370,000 active | AID 1671463; in the data active = activation above about 40%
Neddylation inh – inhibitors of human cullin neddylation; P61081+Q13564; TR-FRET cullin neddylation, biochemical; inhibition, % at 25 µM; 0.58% of 360,000 active; AID 651699; in the data active = inhibition above about 36%
Target sequence (P61081 whole entry, looked up): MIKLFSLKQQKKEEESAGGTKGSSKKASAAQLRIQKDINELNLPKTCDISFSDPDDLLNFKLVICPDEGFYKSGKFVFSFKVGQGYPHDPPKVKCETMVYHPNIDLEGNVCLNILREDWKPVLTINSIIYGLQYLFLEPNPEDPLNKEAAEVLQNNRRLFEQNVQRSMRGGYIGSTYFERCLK
Target sequence (Q13564 whole entry, looked up): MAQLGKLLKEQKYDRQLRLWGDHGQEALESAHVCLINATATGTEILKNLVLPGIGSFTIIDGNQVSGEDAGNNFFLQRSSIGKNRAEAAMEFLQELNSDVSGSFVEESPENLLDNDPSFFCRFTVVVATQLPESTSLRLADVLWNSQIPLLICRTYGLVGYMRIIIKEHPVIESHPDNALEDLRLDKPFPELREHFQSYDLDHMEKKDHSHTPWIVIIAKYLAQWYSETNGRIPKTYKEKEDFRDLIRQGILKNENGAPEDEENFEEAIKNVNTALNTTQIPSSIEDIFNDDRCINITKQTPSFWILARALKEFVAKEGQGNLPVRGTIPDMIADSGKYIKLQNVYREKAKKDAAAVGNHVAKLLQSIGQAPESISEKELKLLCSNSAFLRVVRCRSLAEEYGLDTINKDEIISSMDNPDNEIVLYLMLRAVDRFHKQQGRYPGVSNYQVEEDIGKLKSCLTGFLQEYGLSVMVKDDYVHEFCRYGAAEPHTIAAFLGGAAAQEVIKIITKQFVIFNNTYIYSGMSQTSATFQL
APOBEC3G inh – inhibitors of human APOBEC3G DNA deaminase. inhibition, % at 20 µM. 0.28% of 330,000 active. recombinant A3G, ssDNA deamination FAM/TAMRA fluorescence. AID 493012;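 active = inhibition of at least 40% at 20 µM, with no more than 30% in the related APOBEC3A deaminase screen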
GC-B act – GC-B (human) receptor activation; P20594; HEK293-GC-B cells, CNP EC30, cGMP TR-FRET; 0% at EC30 CNP, 100% saturating CNP; activation, % at 10 µM; 0.11% of 370,000 active;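 active = activation at 10 µM reaching about 35% in either raw or pattern-adjusted values, limit read from the data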
PfG6PD inh – PfG6PD (Plasmodium falciparum) enzyme inhibition | PfGluPho enzyme, NADPH resazurin-diaphorase fluorescence | inhibition, % at 20 µM | 0.78% of 350,000 active | AID 504690;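 active = inhibition reaching at least a set limit at 20 µM in the primary screen, cut at about 59% in these data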
Neddyl conf – confirmation of human cullin neddylation inhibitors; 13% of 1,800 active; TR-FRET cullin neddylation biochemical assay; AID 652217; calls only at 25 µM; shares compounds with Neddylation inh; in the data active = inhibition above about 40%;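 also: neddylation substrate is the cullin 1 ring ligase complex with SKP2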
Each line names hits and unclear results; the compound was inactive in the other large screens (follow-up assays come after a bar, where shown). Shown are actives, neighbours in structure and some others; about 2% of the full set was active somewhere.

C=CCCC(=O)N1C[C@H]2CCN(C)[C@H]2C[C@H]1c1ccccc1Br	none (no result: A3A deaminase, Neddylation inh, APOBEC3G inh, PfG6PD inh)
CCOC(=O)CSc1ccc2nnc(-c3cccnc3)n2n1	Neddylation inh 54.6
O=C(NC(CO)(CO)CO)c1coc(=O)c(Br)c1	none
O=C(Nc1ccc2nc(-c3ccc4nc[nH]c4c3)[nH]c2c1)c1cccs1	none
Cc1c(Cc2ccccc2)c(=O)oc2c(C)c(OCc3nn[nH]n3)ccc12	Neddylation inh 40.5 | Neddyl conf inactive
c1ccc(Cn2c(SCc3cn4cccnc4n3)nnc2-c2ccco2)cc1	Neddylation inh 37.1 | Neddyl conf inactive
COc1cc(/C=C/C(=O)OC(C)C(=O)NC2CCCCC2C)cc(Cl)c1OC (stereo unspecified)	Neddylation inh 40.1 | Neddyl conf inactive
CCOC(=O)CSc1ccc2nnc(-c3ccccc3)n2n1	none (not shown: Neddylation inh)
O=C(N/N=C/c1sc(N2CCOCC2)nc1-c1ccccc1)c1ccccc1O	Neddylation inh 48.5 | Neddyl conf inactive
CSc1ccccc1NC(=O)c1noc2c1CCC2	none
Cn1cccc1C(=O)N1CCN(S(=O)(=O)c2ccc(Cl)s2)CC1	none (no result: A3A deaminase, Neddylation inh, APOBEC3G inh, PfG6PD inh)
c1ccc2c(c1)ccc1nnc(-c3ccc4c(c3)OCO4)n12	Neddylation inh 46.1
O=C(NC1CCCCN(Cc2ccc(OC(F)(F)F)cc2)C1=O)c1ccc(F)c(F)c1 (stereo unspecified)	none (no result: A3A deaminase, Neddylation inh, APOBEC3G inh, PfG6PD inh)
N#Cc1ccc(OC[C@@H](O)CN2CCC(C(O)(c3ccccc3)c3ccccc3)CC2)cc1F	none (no result: A3A deaminase, Neddylation inh, APOBEC3G inh, PfG6PD inh)
CCOC(=O)c1cnc2cc3c(cn2c1=O)CCCC3	Neddylation inh 39.7
O=C(NCc1ccccc1)[C@@H]1CCCN1C(=O)[C@H]1CCCN1C(=O)c1ccc(F)c(F)c1	none (no result: A3A deaminase, Neddylation inh, APOBEC3G inh, PfG6PD inh)
Cc1ccc(Nc2nc(C)nc3c2oc2ccccc23)cc1	Neddylation inh 37.0
CCOC(=O)C1=C(C)NC(C)=C(C(=O)OCC)C1C(=O)OCC(=O)NCCc1ccc(S(N)(=O)=O)cc1	Neddylation inh 42.2 | Neddyl conf inactive
COC(=O)c1ccc(-c2ccc(/C=N/NC(=O)CC3(C)OCCCO3)o2)cc1	Neddylation inh 41.0 | Neddyl conf inactive
CCc1c(C)nc2c(-c3ccccc3)c[nH]n2c1=O	Neddylation inh 43.1
O=C(NNC(=O)c1ccccc1OCc1ccccc1)c1ccccc1F	none
Cn1c(CSc2nc3ccccc3s2)nc2ccccc21	none
COc1ccc(OC)c2[nH]c(=O)c(CCNC(C)=O)cc12	none
CC(=O)Nc1cc(-c2cccc(CO)c2)cn2c(-c3ccc(C(C)=O)cc3)cnc12	Neddylation inh 45.2 (no result: A3A deaminase, APOBEC3G inh, PfG6PD inh) | Neddyl conf inactive
Cc1ccc(/C=N/n2c(C)n[nH]c2=S)o1	none
N#CC(C#N)=Cc1cn(-c2ncc(C(F)(F)F)cc2Cl)c2ccccc12	Neddylation inh 45.7 | Neddyl conf inactive
COc1ccc2c(c(-c3ccccc3)cn2C)c1-c1ccccc1	none (no result: A3A deaminase, Neddylation inh, APOBEC3G inh, PfG6PD inh)
CCOC(=O)c1c2c3c(c(Cl)ccc3[nH]c1=O)C(=O)c1ccccc1-2	none
CC(=O)Nc1cccc(-c2cc(NC=O)c3ncc(-c4ccc(C(C)=O)cc4)n3c2)c1	Neddylation inh 41.6 (no result: A3A deaminase, APOBEC3G inh, PfG6PD inh) | Neddyl conf inactive
Cc1ccc(N2NC(=O)/C(=C/c3ccc(-c4ccc(Cl)c(C(=O)O)c4)o3)C2=O)cc1C	none
C[C@@H](CO)N(Cc1cn(Cc2ccccc2)nn1)S(=O)(=O)c1ccccc1Br	none (no result: A3A deaminase, Neddylation inh, APOBEC3G inh, PfG6PD inh)
COc1ccc(CCNc2oc(-c3ccco3)nc2C#N)cc1	Neddylation inh 45.3 | Neddyl conf active
CC1(OC(=O)C2CCCC2)C(=O)C=C2C=C(c3ccsc3)N(C3CCCCC3)C=C2C1=O (stereo unspecified)	none
O=[N+]([O-])c1ccccc1/C=C/C=N/n1c(-c2cc(-c3ccccc3)n[nH]2)n[nH]c1=S	Neddylation inh 81.1 | Neddyl conf inactive
COc1cccc(/C=N/NC(=O)c2ccc(CN3c4cccc5cccc(c45)S3(=O)=O)cc2)c1	none (not shown: Neddylation inh)
